CYP2C19 act: increases human CYP2C19 enzyme activity. recombinant CYP2C19, luciferin-H EGE luminescence; stronger effect = higher value; 0 = fully inhibited enzyme, 1 = untreated enzyme. activation factor at 5 µM. 96,000 tested, under 10 active;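 active = activation factor of at least 2 at 5 µM in the primary screen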;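 note: 0 = wells with 2.5 mM tranylcypromine and 1 = vehicle-only wells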
CYP2C9 act: activators of human CYP2C9; P11712; recombinant CYP2C9, luciferin-H conversion, luminescence; stronger effect = higher value; factor 1 = untreated enzyme, 0 = blocked; activation factor at 5 µM; 96,000 tested, 1.4% active; AID 1024;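 active = activation factor of 2 or more for CYP2C9 at a 5 µM dose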;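 note: 0 = sulfaphenazole-blocked wells and 1 = vehicle-only wells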
CYP2C19 inh: inhibitors of human CYP2C19; 96,000 tested, 21% active; AID 778; P33261; CYP2C19 Supersomes, luciferin-H EGE luminescence, 30 min; inhibition, % at 5 µM;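 active = CYP2C19 inhibition above a set limit at 5 µM in the primary screen, cut at about 50% in these data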;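 note: plate controls were negative control wells for no effect and 2.5 mM tranylcypromine positive control for full effect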
Cav3 T inh: human Cav3.2 channel inhibition, primary screen | AID 449739 | 100,000 tested, 4% active | Cav3.2-expressing cells, Fluo-4 calcium fluorescence FDSS; stronger effect = lower value | O95180 | B-score at 10 µM;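 active = single-dose well whose peak fluorescence ratio is a statistical outlier from its plate by either plate-standardised score or position-corrected B-score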
Pyk2 oligo antag: blocks oligomerization of human Pyk2 in cells | AID 1347419 | Q293 cells, Pyk2 FERM NanoBiT luminescence; stronger effect = lower value | 99,000 tested, 0.83% active | z-score (the deposit names both 25 µM and 10 µM) | Q14289;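 active = Z-score of -3 or lower, scaled per plate to the spread of control and sample wells; inactive = z-score above -3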;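 note: negative z-score means lost luminescence so less FERM oligomerization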
CYP2C9 inhib: blocks human cytochrome P450 2C9; CYP2C9 Supersomes, luciferin-H conversion, luminescence; P11712; 96,000 tested, 20% active; inhibition, % at 5 µM; AID 777;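 active = blocking of liver enzyme CYP2C9 beyond about 50% at 5 µM, limit read from the data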
Numbers without * were called inactive; x = no result shown. This is a sample that favours compounds with a hit; in the whole collection about 27% have one here.

SMILES	CYP2C19 act	CYP2C9 act	CYP2C19 inh	Cav3 T inh	Pyk2 oligo antag	CYP2C9 inhib
CC(=O)Oc1ccc(NC(=O)Cc2ccccc2)cc1	0.6	0.8	43.7	0.509	-0.43	21.3
O=C(c1cc(C2CC2)nc2ccccc12)N1N=C(C(F)F)CC1(O)C(F)F (centres undefined)	x	x	x	-3.54	-0.21	x
COc1ccc(-c2csc(N(CCc3ccc(OC)c(OC)c3)C(=O)COc3ccccc3)n2)cc1	0.6	0.3	37.8	-2.81	-0.06	68.3*
COC(=O)C1=C(C)N(C)C(C)=C(C(=O)OC)C1c1ccncc1	0.2	0.2	78.2*	1.6	0.32	79.3*
O=c1c(/C=N/O)c(Nc2ccccc2)nc2ccccn12	0.8	0.5	19.5	-1.77	-0.85	50.1*
COc1ccc(-c2cn3c(C)c(C(=O)Nc4cc(NC(C)=O)ccc4OC)sc3n2)cc1	x	x	x	0.309	0.46	x
CC(=O)OC1=C(C#N)Cn2ccc3cccc1c32	0.9	1.1	11.2	x	x	-14.2
COc1ccccc1NC(=O)N1CCN(c2cccc(C(F)(F)F)c2)CC1	0.2	2.1*	84.7*	-2.21	0.15	-112.6
CCn1c(SCC(=O)Nc2nccs2)nnc1-c1ccccc1	0.1	0.5	92.1*	0.462	0.06	51.7*
CCCCOc1cccc(-c2cc(C(=O)NNC(=S)NCC)c3ccccc3n2)c1	1	0.9	-3.7	0.676	-0.05	11.4
O=C(c1ccc(COCC(F)(F)F)o1)N1CCCCCC1	0.5	1	50.9*	0.921	-0.17	3.7
O=C(COC(=O)c1ccccn1)Nc1cccc(Cl)c1Cl	0.2	0.8	84.4*	x	0.61	22.0
CCOC(=O)Cc1csc(NC(=O)c2cc3c(s2)CCCC3)n1	0.7	0.4	26.7	-2.89	-0.22	63.6*
COc1ccc(-c2nc(C#N)c(NCc3ccccc3Cl)o2)cc1	1.2	1.1	-18.9	0.818	-1.21	-11.3
COc1cccc(C(=O)N/N=C2/SCC(=O)N2CCc2ccc(OC)c(OC)c2)c1	0.8	0.7	24.2	1.17	1.31	33.2
Cc1ccc(-c2csc(/C(C#N)=C(\O)CN3CCN(C(=O)c4ccco4)CC3)n2)cc1	1	0.5	0.7	-0.0763	0.15	47.7
Cc1cccc(S(=O)(=O)N(CC(=O)Nc2ccccc2C)Cc2ccco2)c1	0.6	0.5	42.7	-2.57	-0.15	53.4*
CC1CN(C(=S)NC(=O)c2ccc([N+](=O)[O-])cc2)CC(C)O1 (centres undefined)	0.9	0.9	10.0	0.0428	0.19	9.8
CCN(CC)CCNc1nc(-c2ccccc2)c2c(c1C#N)CC(C)(C)OC2	0.9	0.7	10.7	-3.68*	1.61	28.6
CC1CC(C)CN(C(=O)C2CCCN(S(=O)(=O)c3cccc4nonc34)C2)C1 (centres undefined)	0.5	0.2	45.9	-0.622	1.53	75.5*
O=S(=O)(NC1CCCCCC1)c1ccc(Br)s1	x	x	x	-4.89*	-1.07	x
Cc1cc(N2CCC(C(=O)NCC3CC3)CC2)nc(-c2ccccc2)n1	0.3	0.4	72.9*	1.05	1.27	61.5*
Cc1ccc(C(=O)NNC(=O)c2cc(OCC(F)(F)F)ccc2OCC(F)(F)F)cc1	0.7	0.7	31.7	-1.24	-0.79	29.3
CC(Sc1nc2ccccc2[nH]1)C(=O)Nc1ccc2c(c1)OCCO2 (centres undefined)	0.7	0.4	29.4	-3.06	-0.07	63.8*
CO/N=C(/CS(=O)Cc1ccccc1Cl)c1ccc(Cl)cc1Cl (centres undefined)	0.2	1	83.1*	-3.04	-1.16	1.0
SMILES	CYP2C19 act	CYP2C9 act	CYP2C19 inh	Cav3 T inh	Pyk2 oligo antag	CYP2C9 inhib
O=C(c1ccco1)N1CCN(CC(=O)N2c3ccccc3CCc3ccccc32)CC1	0.8	0.4	16.9	-0.196	0.19	61.1*
O=C(NCCc1c[nH]c2ccccc12)c1ccc(-n2cnnn2)cc1	0.5	3.1*	52.6*	0.17	-0.02	-211.4
O=C(Nc1c(C(=O)Nc2cccc3ccccc23)cnn1-c1ccccc1)c1ccco1	x	x	x	0.296	-1.68	x
CC(=O)Nc1ccc(NC(=O)Cn2cnc3c(cnn3C(C)(C)C)c2=O)cc1	1.1	1	-11.2	-0.103	x	-1.2
O=C1CC(SC(=Nc2ccccc2)Nc2ccccc2)C(=O)N1c1cccc(Cl)c1 (centres undefined)	0.7	0.6	28.6	-0.0255	-2.44	42.6
CCOC(=O)c1[nH]c(CSc2nnc(-c3ccc(OC)cc3)o2)c(C(=O)OCC)c1C	0.3	0.2	73.4*	-2.39	0.19	84.9*
CCC1=C(OC(=O)N(CC)CC)N2C(=O)OC(=NCCc3c[nH]c4ccccc34)[C@]2(Cc2ccccc2)[C@H]2C1=CC[C@H]1C(=O)N(C)C(=O)[C@H]12	x	x	x	-0.328	x	x
CC(=O)c1c(C)[nH]c(C(=O)OCC(=O)N2CCN(S(=O)(=O)c3ccc(C)cc3C)CC2)c1C	0.4	0.5	60.6*	-0.821	-1.65	50.5*
O=C(CSC1=NCCS1)Nc1ccnc2ccccc12	0.7	0.6	31.9	-1.3	-0.01	37.7
COc1ccc(-c2nnc(SCc3ccccc3)n2N)cc1	0.8	1.1	20.9	-0.181	-0.48	-7.7
CCOC(=O)COc1ccc(C(=O)NC2CCCCC2)cc1	0.8	3*	22.5	0.725	-0.28	-202.3
O=C(CC(SCCO)c1ccc2c(c1)OCO2)c1cccs1 (centres undefined)	0	0.1	100.1*	-0.525	1.75	94.9*
CCOC(=O)C1CCCN(c2cc(=O)n(Cc3ccc(F)cc3)c(=O)[nH]2)C1 (centres undefined)	1	1	2.8	0.206	0	4.7
O=C(Nc1ccccc1)c1sc2cc(C(F)(F)F)cnc2c1-c1cccs1	0.5	0.3	52.1*	-0.635	0.13	73.9*
Cc1cc(C(=O)CSc2nnc(-c3cccs3)o2)c(C)n1-c1ccccc1	0.3	0.1	66.4*	-5.08*	0.75	89.4*
CCCCCCOC(=O)c1ccc(OC(=O)c2cccnc2)cc1	0.3	0.1	71.5*	0.17	-2.03	86.4*
COC(=O)Nc1ccc(S(=O)(=O)N2CCCCC2C(=O)NCc2ccco2)cc1 (centres undefined)	0.6	1	41.7	-0.951	-0.04	0.1
Cc1cc(C(F)(F)F)n2nc(-c3cnn(C)c3C(F)(F)F)c(Cl)c2n1	0.5	0.3	51.2*	-0.442	0.29	72.1*
CCCCCCc1cc2cc(-c3nnc(-c4ccccc4O)o3)c(=O)oc2cc1O	0.9	0.1	14.1	-3.52*	-1.66	89.8*
CCNC(=O)COc1ccc(S(=O)(=O)Nc2ccccc2)cc1	0.6	0.4	38.8	0.705	0.55	62.5*
CSC1=NCCN1C(=O)COc1ccccc1	1.1	1.1	-6.1	0.0338	x	-10.6
CCOC(=O)C1CCCN(Cc2cc(Br)ccc2OC)C1 (centres undefined)	0.2	0.4	78.8*	-0.135	1.14	63.0*

Assay outcomes (PubChem BioAssay)
